# PubChem BioAssay
# Results filed as inconclusive are left out. Active and inactive are the calls of the source. Cut-off not given; nearly all actives show AC50 up to about 26 µM.
# Assay: viability loss in pontine glioma line – cell-based, SU-DIPG-XVII, MIPE5.0, CellTiter-Glo, qHTS, dose response (AID 1347060);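 on AC50: cells exposed to compound for 48 hours before viability readout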
# Settings: CellTiter-Glo ATP luminescence
Compound,AC50,outcome
CN(C)CCCN=c1c2ccccc2n(C)c2[nH]c(=O)n(C)c(=O)c12,29.5 µM (active),
C[C@@H]1COC(Nc2ccc3ncnc(Nc4ccc(OCc5nccs5)c(Cl)c4)c3c2)=N1,20.9 µM (active),
Cc1ccc2nc(NCCN)c3ncc(C)n3c2c1,8.33 µM (active),
CC(C)c1cnn2c(NCc3ccccc3)cc(NCCCCCCN)nc12,18.6 µM (active),
COC[C@H](NC(=O)c1cnc(C)s1)C(=O)N[C@@H](COC)C(=O)N[C@@H](Cc1ccccc1)C(=O)[C@@]1(C)CO1,0.186 µM (active),
CCN(CC)CCCCNc1nc2cc(Cl)c(Cl)cc2nc1-c1ccc(-c2cccs2)s1,6.61 µM (active),
O=C(c1ccc(/C=C/c2n[nH]c3ccccc23)cc1)N1CCNCC1,5.9 µM (active),
CCOC(=O)[C@H]1O[C@@H]1C(=O)N[C@@H](CC(C)C)C(=O)NCCC(C)C,,inactive
C[C@]1(c2nc3c(C(N)=O)cccc3[nH]2)CCCN1,,inactive
NC(=O)N1CCC(CC(=O)N2CCC([C@H]3c4ncc(Br)cc4CCc4cc(Cl)cc(Br)c43)CC2)CC1,18.6 µM (active),
O=C1NCCc2[nH]c(-c3ccncc3)cc21,3.72 µM (active),
CNC(=O)c1ccc(N2C(=S)N(c3ccc(C#N)c(C(F)(F)F)c3)C(=O)C2(C)C)cc1F,,inactive
Cn1cncc1[C@@](N)(c1ccc(Cl)cc1)c1ccc2c(c1)c(-c1cccc(Cl)c1)cc(=O)n2C,33.2 µM (active),
O=C(O)c1ccc2c(c1)nc(Nc1cccc(Cl)c1)c1ccncc12,8.33 µM (active),
COc1cc2c(NC3CCN(C(C)C)CC3)nc(C3CCCCC3)nc2cc1OCCCN1CCCC1,23.5 µM (active),
CCN1CCC(n2cc(CNc3cc(Cl)c4ncc(C#N)c(Nc5ccc(F)c(Cl)c5)c4c3)nn2)CC1,18.6 µM (active),
CC(C)C[C@H](NC(=O)CNC(=O)c1cc(Cl)ccc1Cl)B(O)O,0.166 µM (active),

Compound,AC50,outcome
CCc1ccc(C(=O)Nc2cc(CN3CCN(C)CC3)cc(C(F)(F)F)c2)cc1C#Cc1cnc2ccnn2c1,14.8 µM (active),
CC1(C)CCC(c2ccc(Cl)cc2)=C(CN2CCN(c3ccc(C(=O)NS(=O)(=O)c4ccc(N[C@H](CCN5CCOCC5)CSc5ccccc5)c(S(=O)(=O)C(F)(F)F)c4)cc3)CC2)C1,8.33 µM (active),
C#Cc1cccc(Nc2ncnc3cc(OCCOC)c(OCCO)cc23)c1,11.8 µM (active),
CC(C)CC(=O)Nc1n[nH]c2c1CN(C(=O)C1CCN(C)CC1)C2(C)C,6.61 µM (active),
CCOC(CN1C(=O)[C@](CC(=O)Nc2ccc(C)cc2)(NC(=O)Nc2ccc(C)cc2)c2ccccc21)OCC,23.5 µM (active),
CNC(=O)Nc1ccc(-c2nc(N3CC4CCC(C3)O4)c3cnn(C4CCC5(CC4)OCCO5)c3n2)cc1,0.742 µM (active),
C=CCn1c(=O)c2cnc(Nc3ccc(N4CCN(C)CC4)cc3)nc2n1-c1cccc(C(C)(C)O)n1,4.17 µM (active),
CS[C@H]1SC[C@@H]2C(=O)N(C)[C@H](C(C)C)C(=O)OC[C@H](NC(=O)c3cnc4ccccc4n3)C(=O)N[C@H](C)C(=O)N(C)[C@H]1C(=O)N(C)[C@H](C(C)C)C(=O)OC[C@H](NC(=O)c1cnc3ccccc3n1)C(=O)N[C@H](C)C(=O)N2C,0.00331 µM (active),
CC(C)c1cnn2c(NCc3ccccc3)cc(N[C@@H](CO)[C@H](O)CO)nc12,0.263 µM (active),
O=C(O)[C@H](Cc1c[nH]c2ccccc12)N1C(=O)c2ccccc2C1=O,,inactive
COc1ccc(F)c(F)c1C(=O)c1cnc(NC2CCN(S(C)(=O)=O)CC2)nc1N,1.86 µM (active),
C[C@H]1[C@H](OC(=O)CCC(=O)O)O[C@@H]2O[C@@]3(C)CC[C@H]4[C@H](C)CC[C@@H]1[C@@]24OO3,3.72 µM (active),
O=C1NC(=O)C(c2cnc3ccccn23)=C1c1cn2c3c(cccc13)CN(C(=O)N1CCOCC1)CC2,1.05 µM (active),
Cc1ccc(S(=O)(=O)OCC(=O)Nc2ccc(C(=O)O)c(O)c2)cc1,,inactive
CC/C(=C(/c1ccc(O)cc1)c1ccc(OCCNC)cc1)c1ccccc1,2.63 µM (active),
CC(=O)OCC(=O)[C@@]1(O)[C@H](C)C[C@H]2[C@@H]3C=C(C)C4=Cc5c(cnn5-c5ccccc5)C[C@]4(C)[C@H]3[C@@H](O)C[C@@]21C,20.9 µM (active),
